Bioassay records (PubChem BioAssay)
Many of the other results were omitted from the sample, so hits are more common in it than they were.
KDM5B inh = Primary screen for KDM5B Histone Demethylases FDH-coupled qHTS; Potency, µM (top dose mostly 57.7 µM), actives largely listed as inhibitors; AID 1347165, 2019; KDM5B demethylase, FDH-coupled NADH fluorescence (FDH is formaldehyde dehydrogenase); 2.6% of 220,000 active; active = well fitted inhibition curve with a large enough effect; note: 0% is about no effect; nearly all actives have a fitted effect of over 70% in size
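KDM5BΔAP (200 nM final) in 50 mM HEPES pH 7.5, 0.01% Tween-20 was preincubated 10 min at RT with compound over a concentration range. Substrate mix (H3K4me3 12.5 µM, α-KG 25 µM, Fe²⁺, ascorbate, NAD⁺, FDH) was added, and NADH fluorescence change over 30 min gave dose-response curves.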
Numbers without * were called inactive; i = inactive. Potency is the fitted concentration of half-maximal effect.

SMILES | KDM5B inh
FC(F)(F)c1ccc(Cl)c(N/N=C/C=C/c2ccccc2)c1 | i
COc1ccc(-c2ccnc3nc(CCc4ccc(OC)c(OC)c4)nn23)cc1 | 25µM*
CCN(C(=O)Cc1noc2ccccc12)c1ccc(OC)cc1 | i
CN1CCN(c2cc(=O)c3ccnc(-c4ccc(Cl)cc4)c3o2)CC1 | 35µM*
Cc1ccc(O)c(C(=O)N(C)Cc2c(F)cccc2Cl)c1 | i
CN(Cc1ccc2c(c1)OCO2)C(=O)c1cccc(OCc2ccccc2)c1 | i
O=C(c1cccnc1)N1C[C@@H]2OCC(=O)N(Cc3ccccn3)[C@@H]2C1 | i
CN1CCC(Oc2ccc(C(=O)NCCc3ccccn3)cn2)CC1 | i
COc1ccc(NC(=O)N2CCc3c(C(=O)NCCCN4CCCC4=O)cccc32)cc1 | i
CCCOc1ccc(/C=C(/C#N)c2nc3ccccc3[nH]2)cc1OC | i
Cc1noc(C)c1S(=O)(=O)N1CCc2nc3cc(-c4ccccc4)[nH]n3c(=O)c2C1 | 28µM*
Cc1ccc(C(=O)NCC2CCOCC2)cn1 | i
O=C(c1cccs1)N1CCCn2cc(-c3ccccc3F)nc21 | i
COc1ccccc1C(=O)NCc1nnc2cc(-c3nc(C4CC4)no3)ccn12 | 28µM*
COC(=O)c1ccc(COC(=O)c2ccccc2C(=O)c2ccc(Cl)cc2)cc1 | i
Cc1nc2ccccc2nc1COC(=O)c1cccnc1 | i
Cc1ccc(-c2nnn(Cc3ncc(-c4ccccc4)o3)n2)cc1 | i
COc1ccc(OC)c(CN2CCc3nc(N4CCN(c5ccccc5F)CC4)ncc3C2)c1 | i
CN1C(=O)C(NC(=O)C(=O)NCCc2c[nH]c3ccc(F)cc23)c2ccccc21 (stereo not given) | i
Cc1csc(NC(=O)CCc2ncc(-c3ccccc3Cl)o2)n1 | i
O=C(c1ccc(S(=O)(=O)N2CCCC2)cc1)N1CCCCC1 | i
COc1cccc([S+](=O)([O-])N2CCn3cc(C(=O)NCc4ccc(Cl)nc4)nc3C2)c1 | i
COc1ccc(-c2ncc(CN3CCOC(c4cccnc4)C3)cn2)cc1 (stereo not given) | 22µM*
COc1ccccc1CNC(=O)[C@@H]1Cc2cn(C)c3cccc(c23)[C@H](CC(C)C)N1 | 35µM*
CN1CCC(CNC(=O)c2cc(-c3ccc(F)cc3)cc3ncn(C)c23)CC1=O (stereo not given) | 32µM*
SMILES | KDM5B inh
O=C(Nc1c(C(=O)c2ccc3c(c2)OCCO3)oc2ccccc12)c1ccc(F)cc1 | i
Cc1ccc(C#N)c(N2CC[C@@H](c3ccc4c(c3)OCO4)[C@H](O)C2)n1 | 28µM*
O=c1[nH]c(=O)n(Cc2ccccc2)c2nccc(-c3ccc4c(c3)OCO4)c12 | i
O=C(O)c1cc(C2CC2)nc2c1c(C1CC1)nn2-c1ccc(F)cc1 | i
Cc1ccsc1/C=N/NC(=O)c1cccc2ccccc12 | i
COc1ccc(Cl)cc1C(=O)N1CCC(COc2ccc3c(cnn3CCC(=O)O)c2)CC1 | i
COc1ccc(CNC(=O)Nc2ccc(Cl)cc2C)cn1 | i
N#Cc1cccc(CN2CCC3(CC2)CN(c2ncccn2)CC3CO)c1 (stereo not given) | 28µM*
COc1ccc(-c2cc(C(=O)O)cc(S(=O)(=O)N3CCN(C)CC3)c2)cc1 | 16µM*
Cn1ncc2c(C(=O)N3CCCC3)cc(C(C)(C)C)nc21 | i
COC(=O)CC1C(=O)NCCN1C(=O)c1n[nH]c2c1CCCC2 (stereo not given) | i
CCCCCn1nc(C(=O)OC(C)C(=O)Nc2ccc(NC(C)=O)cc2)c2ccccc2c1=O (stereo not given) | i
CN(C)C(=O)c1ccc2c(c1)N(C)C(CC(=O)NC(C)(CO)CO)CO2 (stereo not given) | i
CN(C(=O)c1ccc2ccccc2n1)C1CCN(Cc2ccncc2)CC1 | i
O=C(NCc1cc2n(n1)CCCNC2)c1ccc(Cn2cnnn2)cc1 | i
O=C(NCCn1nc(-c2ccc(F)cc2)ccc1=O)c1ccc(C(F)(F)F)cc1 | i
Cc1noc(C)c1CC(=O)N[C@@H]1CN(c2ccccn2)C[C@H]1CN(C)C | 32µM*
CC(C)NC(=O)c1cccc2c1CCN2C(=O)C1CC1 | i
Cc1occc1-c1nnc(SC(C(=O)Nc2cccc(C(F)(F)F)c2)c2ccccc2)o1 (stereo not given) | i
COc1nccnc1NC1CCN(C(=O)c2ccccc2)CC1 | 32µM*
N#Cc1c(C(F)(F)F)cc(-c2ccccc2)nc1SC/C=C/c1ccccc1 | i
Cc1ccc2c(CSc3nnc(NC4CCCCC4)s3)cc(=O)oc2c1 | i
Cc1ccc(-c2nn(CCC(=O)N3CCOCC3)c(=O)c3ccccc23)cc1 | i
COc1cc(C(=O)NC2Cc3ccccc3C2)cc(OC)c1OC | i
COc1ccc(-c2cc(C(=O)NCc3cccs3)no2)cc1 | i
SMILES | KDM5B inh
COc1ccc(C(=O)N2CC[C@@H]3CN(c4cnccn4)[C@@H]3C2)c(OC)n1 | 32µM*
CC(c1nc(C(C)(C)C)no1)N1CCN(c2oc(C3CC3)nc2C#N)CC1 (stereo not given) | i
O=C(CC1CCOCC1)NCC1CCN(Cc2ccccc2F)CC1 | i
O=C(Cc1csc(-c2ccccc2)n1)Nc1ccnn1Cc1cccc(Cl)c1 | i
COc1ccccc1-c1nc(-c2c(C)noc2C)cc2cc(CN(C)C)oc12 | 35µM*
Cc1ccc(C(=O)N(C)C)cc1NC(=O)CC1CC2CCC1C2 (stereo not given) | i
NCc1ccc(-c2cccc(Cl)c2)cc1 | i
CN(CC(=O)Nc1ccc(F)cc1)C(=O)c1ccc(-n2cccc2)cc1 | i
O=C1COc2ccc(OCC3CC3)nc2CN1Cc1ccc(C(F)(F)F)cc1 | i
O=C(c1cc2ccccc2oc1=O)N1CCc2ccccc2C1 | i
Clc1nnc(-c2ccccc2)n1C1CC1 | i
c1ccc(-c2cnc3n2C[C@H](CNCc2cccs2)OC3)cc1 | i
COc1ccc(S(=O)(=O)N2CCN(C(=O)c3cn[nH]c3-c3ccccc3)CC2)cc1 | i
Cc1noc(-c2ccco2)c1C(=O)NCc1cccc(Cl)c1 | i
CCCOC(=O)c1[nH]c2c(c1C)C(=O)CC(c1ccccc1)C2 (stereo not given) | i
CC(=O)Nc1ccc(NC(=O)CCc2ncc(-c3ccc(Cl)cc3)o2)cc1 | i
Cc1ccc(/C=C(\C#N)C(=O)NC2CCCCC2)o1 | i
CN(C)c1ncc2c(n1)C(C)(C(=O)NCCCn1ccnc1)CCC2 (stereo not given) | 35µM*
COc1ccccc1C(=O)Nc1ccc2oc(=O)ccc2c1 | i
CCCn1cnc2nc(CSc3ccccc3NC(=O)c3cccc(Cl)c3)cc(=O)n21 | i
O=C(NC1CCN(Cc2ccccc2)CC1)c1cc2n(n1)CC(c1ccc(Cl)cc1)OC2 (stereo not given) | i
COc1ccc(CNC(=O)CN2C(=O)C(C)=C(c3ccc(C)c(C)c3)S2(=O)=O)c(OC)c1 | i
